# Reference: publication PMC4336329 (PLoS ONE, 2015)
# In all, about 310,000 compounds went through this assay and about 14,000 (4.5%) showed an effect of 50% or more. The effect is printed as a negative number. This is one part of a sample in which strong results are shown more often than they occur.
# Biological target: human ether-à-go-go-related gene (hERG) potassium channel (human, UniProt Q12809)
# Experiment: primary screen, population patch clamp on CHO cells stably expressing hERG; higher = less effect of the substance
# 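Also: peak tail current of the secondary pulse compared with the same well before compound.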
# human ether-à-go-go-related gene (hERG) potassium channel, sequence (Q12809 whole entry, looked up): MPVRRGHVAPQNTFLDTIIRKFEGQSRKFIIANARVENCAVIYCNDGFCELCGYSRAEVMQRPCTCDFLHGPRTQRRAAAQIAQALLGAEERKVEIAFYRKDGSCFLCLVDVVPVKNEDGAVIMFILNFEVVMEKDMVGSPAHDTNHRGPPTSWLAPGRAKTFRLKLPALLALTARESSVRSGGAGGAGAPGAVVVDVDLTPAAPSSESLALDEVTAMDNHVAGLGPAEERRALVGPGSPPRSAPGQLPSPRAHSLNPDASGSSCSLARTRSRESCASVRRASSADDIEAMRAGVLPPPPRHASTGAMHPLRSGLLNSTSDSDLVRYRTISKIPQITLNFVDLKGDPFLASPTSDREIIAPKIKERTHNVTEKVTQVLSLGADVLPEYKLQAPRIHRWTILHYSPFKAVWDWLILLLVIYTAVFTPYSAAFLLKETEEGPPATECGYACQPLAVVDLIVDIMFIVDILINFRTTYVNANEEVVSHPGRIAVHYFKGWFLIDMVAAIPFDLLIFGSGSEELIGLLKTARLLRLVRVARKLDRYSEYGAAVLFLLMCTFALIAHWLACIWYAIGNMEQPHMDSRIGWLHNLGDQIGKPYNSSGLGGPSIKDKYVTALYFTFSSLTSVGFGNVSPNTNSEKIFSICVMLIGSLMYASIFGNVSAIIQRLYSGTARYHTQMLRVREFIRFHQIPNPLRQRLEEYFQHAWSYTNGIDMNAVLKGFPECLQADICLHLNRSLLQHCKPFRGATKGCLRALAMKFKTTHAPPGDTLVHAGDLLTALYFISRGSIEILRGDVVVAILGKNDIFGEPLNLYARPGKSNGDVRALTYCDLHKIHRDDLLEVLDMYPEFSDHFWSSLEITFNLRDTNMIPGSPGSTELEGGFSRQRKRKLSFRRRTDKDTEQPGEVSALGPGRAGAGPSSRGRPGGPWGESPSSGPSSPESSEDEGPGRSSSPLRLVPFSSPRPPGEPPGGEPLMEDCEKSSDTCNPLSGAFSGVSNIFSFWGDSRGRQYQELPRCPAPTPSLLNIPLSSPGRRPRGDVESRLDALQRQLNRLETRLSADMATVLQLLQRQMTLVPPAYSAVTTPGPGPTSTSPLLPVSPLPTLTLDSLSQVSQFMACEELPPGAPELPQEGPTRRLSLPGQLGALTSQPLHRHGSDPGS
row,Compound,"hERG current change (%, negative = inhibition) at 10uM"
1,c1ccc(-c2nnc3ccc(N4CCCC4)nn23)cc1,7.51%
2,Cc1cccc(C)c1NC(=O)CN(C)C(=O)c1ccc(-n2cncn2)c([N+](=O)[O-])c1,-6.43%
3,OCC1CO1 (centres unmarked),15.8%
4,CCOC(=O)N1CCN(S(=O)(=O)c2ccc(-n3cnnn3)cc2)CC1,-61.4%
5,Cc1ccc(S(=O)CCNC(=O)Cc2ccc(Cl)cc2)cc1 (centres unmarked),-8.83%
6,O=C(Cc1ccccc1)N1CCN(C2CCCC2)CC1,0.401%
7,OC1(c2ccc3c(c2)OCO3)CCN(Cc2ccccn2)CC1,-6.96%
8,COc1cccc(NC(=O)CCNS(=O)(=O)c2ccc(Br)s2)c1,-32.6%
9,O=C(c1ccccc1)c1cc([N+](=O)[O-])ccc1N1CCCC1,-12%
10,Cl.O=C(CN1CCCCCC1)N1c2ccccc2Sc2ccc(C(F)(F)F)cc21,-1.87%
11,CC(C)c1ccc(S(=O)(=O)N2CCN(CC(=O)c3ccc(O)c(O)c3)CC2)cc1,-24.6%
12,O=C(/C=C/c1ccc(F)cc1)NC(=S)N1C[C@H]2C[C@H](C1)c1cccc(=O)n1C2,-22.9%
13,COc1cc(CN(C)CC2CCCN(CCc3cccc(C(F)(F)F)c3)C2)ccc1O (centres unmarked),-62.8%
14,Cc1cccc(C)c1NC(=O)c1ccc(CN2CCc3ccccc3C2)cc1,4.57%
15,Fc1cccc(Cl)c1CSc1ccc(-c2ccco2)nn1,1.19%
16,COc1cc(NC(=O)C/C(C)=N/NC(=O)c2cccs2)c(OC)cc1Cl,-14.4%
17,CCOC(=O)C(CCCOc1ccc(C)cc1)C(=O)OCC,-8.52%
18,CCOC(=O)C1=C(C)N(CC)C(=S)NC1c1ccc(Cl)cc1 (centres unmarked),-9.13%
19,CC1Cc2ccccc2N1C(=O)CSc1nnc2c(n1)[nH]c1ccc(F)cc12 (centres unmarked),12.6%
20,CC/C(CC(c1ccccc1)c1c(O)c2ccccc2oc1=O)=N\NC(N)=S (centres unmarked),2.2%

row,Compound,"hERG current change (%, negative = inhibition) at 10uM"
1,COC(=O)C1=C(N)Oc2cc(N(C)C)ccc2C1c1ccccc1OC (centres unmarked),-84.3%
2,CCN1CCN(c2ccc([N+](=O)[O-])cc2C(=O)c2ccc(Cl)cc2)CC1,-72.8%
3,Cc1ccc(NS(=O)(=O)c2ccc(C(=O)N3CC(C)CC(C)C3)cc2)cc1 (centres unmarked),-58.7%
4,Cc1nc2ccccc2c(=O)n1-c1cccc(NS(=O)(=O)c2ccccc2)c1,-20.9%
5,O=[N+]([O-])c1ccc(C[n+]2cc(-c3ccccc3)n3c2CCCCC3)cc1.[Br-],-35.3%
6,O=C(CSc1ncnc2c1cnn2-c1ccc(F)cc1)NCC1CCCO1 (centres unmarked),13.7%
7,O=C(c1ccc(S(=O)(=O)c2ccccc2Cl)c([N+](=O)[O-])c1)N1CCCCCC1,-11%
8,CC(=O)Nc1ccc(NC(=O)c2cc(=O)c3cc(C)c(C)cc3o2)cc1,24.6%
9,CC1(C)Cc2c(cnn2-c2ccc(F)cc2)C(NC(=O)c2ccoc2)C1 (centres unmarked),-89.1%
10,CC(=O)Nc1cccc(NC(=O)CSc2nnc3ccc(-c4ccncc4)nn23)c1,-17.8%
11,CN1CCc2c(sc(NC(=O)C3CCCCC3)c2C(N)=O)C1.Cl,2.22%
12,COc1ccc(OC)c(CN2CCC(Cc3ccccc3)CC2)c1.O=C(O)C(=O)O,-69.4%
13,CCCCc1cc(=O)oc2cc(C)cc(OCC(=O)NCC3CCC(C(=O)O)CC3)c12 (centres unmarked),-1.21%
14,COc1ccccc1Nc1nnc(SCc2cc(=O)n3ccsc3n2)s1,-8.42%
15,COc1cnn(-c2ccccc2)c(=O)c1SCc1ccc(Cl)c(Cl)c1,-21.1%
16,Cc1ccccc1CS(=O)(=O)CCC(=O)NCCN1CCN(c2cccc(Cl)c2)CC1,-42.5%
17,CCN1CCN(c2oc(-c3ccco3)nc2C#N)CC1,-24.1%
18,COc1ccc(C(=O)NNC(=O)CN2CCC(n3nnc4cc(C)ccc43)CC2)cc1,-15%
19,COc1ccc(C2c3ccc(O)cc3Oc3ncn4nc(-c5ccncc5)nc4c32)cc1OC (centres unmarked),5.39%
20,CS(=O)(=O)c1ccc(C(=O)CN2C(=O)NC3(CCCc4ccccc43)C2=O)cc1 (centres unmarked),-51.5%

row,Compound,"hERG current change (%, negative = inhibition) at 10uM"
1,CCCNC(=O)Nc1ccccc1C(=O)Nc1ccc(OC)cc1,2.77%
2,CC(C)=CCCC(C)CN1CCC(n2nccc2NC(=O)C2CCCC2)CC1 (centres unmarked),-70.8%
3,COCCn1c(SCC(=O)N2CCOCC2)nc2ccccc2c1=O,-22.3%
4,O=C(O)C(=O)O.c1ccc(OCCN2CCN(C(c3ccccc3)c3ccccc3)CC2)cc1,-14.6%
5,Cn1c2c(c(=O)n(C)c1=O)C(c1cccc([N+](=O)[O-])c1)Nc1ccccc1O2 (centres unmarked),-12.3%
6,O=C(C[n+]1ccc(C(=O)N/N=C/c2ccc(OCc3ccccc3)cc2)cc1)c1ccccc1.[Br-],1.3%
7,CCOc1ccccc1C(=O)NC(C)c1ccc(-n2ccnc2)cc1 (centres unmarked),-57.5%
8,Cc1ccc(-n2[nH]c(C)c(C=NCc3ccncc3)c2=O)cc1,-54.5%
9,CCOc1cc2[nH]c(=S)n(CCCC(=O)NCc3ccco3)c(=O)c2cc1OCC,-7.08%
10,COCCN1CCN(C(=O)c2ccc3c(c2)S(=O)(=O)c2ccccc2C3=O)CC1,-1.17%
11,COc1ccc(Cc2nnc(NC(=O)c3ccc(Cl)c([N+](=O)[O-])c3)s2)cc1,15%
12,Cc1ccc(Nc2ncc3c(n2)CC(C)(C)CC3=O)cc1,-10%
13,CC(=O)c1ccc(NC(=O)/C(=C\c2cccs2)NC(=O)c2ccco2)cc1,17.9%
14,Cc1cccc(CCNS(=O)(=O)c2cc3c(cc2C)NC(=O)CO3)c1,-34.4%
15,NC(=O)C1CCCN(CC(O)COCc2ccc(Cl)cc2)C1.O=C(O)C(=O)O (centres unmarked),-8.86%
16,COc1ccc(C(=O)C2CCN(C(=O)c3ccc(F)cc3)CC2)cc1,-28.5%
17,COc1cc2nc(N(CCN(C)C)C(=O)c3ccc4ccccc4c3)sc2cc1OC.Cl,-40.8%
18,O=C(O)CCCC(=O)N(Cc1ccccc1)Cc1ccccc1,30.4%
19,c1ccc(-c2nnc3sc(Cc4cccs4)nn23)cc1,-30.8%
